Data published in PubChem BioAssay AID1159580 (chemical genetic matrix, 2015).
In all, about 5,500 compounds went through this assay and about 2,000 (36%) were called active. Not shown: some 18% with an inconclusive outcome. Cut-off read from the data, not from the text of the source: active = normalized growth mostly below about 0.91 (no sharp cut-off); inconclusive = no clear call, values can overlap the other calls; inactive = mostly above about 0.92. Some of the results follow.

Test: chemical genetic growth profiling, strain panel (AID 1159580);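 note: tested at 20 µM; growth read once vehicle control cultures reached saturation at 30 °C; 1 = growth at the plate median or of vehicle wells; lower values mean less growth of the strain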
Settings: growth OD
[1] = S. cerevisiae deletion strains, locus YAL013W, strain DEP1, stronger effect = lower value
[2] = S. cerevisiae deletion strains, locus YBR021W, strain FUR4, stronger effect = lower value
[3] = S. cerevisiae deletion strains, locus YBR229C, strain ROT2, stronger effect = lower value
[4] = S. cerevisiae deletion strains, locus YCL029C, strain bik1, stronger effect = lower value
[5] = S. cerevisiae deletion strains, locus YDL035C, strain GPR1, stronger effect = lower value
[6] = S. cerevisiae deletion strains, locus YDL074C, strain BRE1, stronger effect = lower value
[7] = S. cerevisiae deletion strains, locus YDL101C, strain DUN1, stronger effect = lower value
[8] = S. cerevisiae deletion strains, locus YDL134C, strain PPH21, stronger effect = lower value
[9] = S. cerevisiae deletion strains, locus YDL185W, strain tfp1, stronger effect = lower value
[10] = S. cerevisiae deletion strains, locus YDL192W, strain arf1, stronger effect = lower value
[11] = S. cerevisiae deletion strains, locus YDR101C, strain arx1, stronger effect = lower value
[12] = S. cerevisiae deletion strains, locus YDR150W, strain NUM1, stronger effect = lower value
[13] = S. cerevisiae deletion strains, locus YDR162C, strain NBP2, stronger effect = lower value
[14] = S. cerevisiae deletion strains, locus YDR318W, strain mcm21, stronger effect = lower value
[15] = S. cerevisiae deletion strains, locus YDR388W, stronger effect = lower value
[16] = S. cerevisiae deletion strains, locus YDR502C, strain sam2, stronger effect = lower value
[17] = S. cerevisiae deletion strains, locus YEL061C, strain CIN8, stronger effect = lower value
[18] = S. cerevisiae deletion strains, locus YER110C, stronger effect = lower value
[19] = S. cerevisiae deletion strains, locus YER155C, strain BEM2, stronger effect = lower value
[20] = S. cerevisiae deletion strains, locus YER167W, strain BCK2, stronger effect = lower value
[21] = S. cerevisiae deletion strains, locus YGL078C, strain dbp3, stronger effect = lower value
[22] = S. cerevisiae deletion strains, locus YGL086W, strain mad1, stronger effect = lower value
[23] = S. cerevisiae deletion strains, locus YGL248W, strain PDE1, stronger effect = lower value
[24] = S. cerevisiae deletion strains, locus YGR078C, strain PAC10, stronger effect = lower value
[25] = S. cerevisiae deletion strains, locus YGR135W, strain pre9, stronger effect = lower value
[26] = S. cerevisiae deletion strains, locus YGR229C, strain SMI1, stronger effect = lower value
[27] = S. cerevisiae deletion strains, locus YGR252W, strain gcn5, stronger effect = lower value
[28] = S. cerevisiae deletion strains, locus YHR030C, strain SLT2, stronger effect = lower value
[29] = S. cerevisiae deletion strains, locus YHR079C, strain IRE1 (second series), stronger effect = lower value
[30] = S. cerevisiae deletion strains, locus YHR094C, strain hxt1, stronger effect = lower value
[31] = S. cerevisiae deletion strains, locus YHR129C, strain ARP1, stronger effect = lower value
[32] = S. cerevisiae deletion strains, locus YHR200W, strain rpn10, stronger effect = lower value
[33] = S. cerevisiae deletion strains, locus YIL066C, strain RNR3, stronger effect = lower value
[34] = S. cerevisiae deletion strains, locus YIL073C, strain SPO22, stronger effect = lower value
[35] = S. cerevisiae deletion strains, locus YIL125W, strain kgd1, stronger effect = lower value
[36] = S. cerevisiae deletion strains, locus YIR030C, strain dcg1, stronger effect = lower value
[37] = S. cerevisiae deletion strains, locus YJL095W, strain BCK1, stronger effect = lower value
[38] = S. cerevisiae deletion strains, locus YJL134W, strain LCB3, stronger effect = lower value
[39] = S. cerevisiae deletion strains, locus YJL168C, strain set2, stronger effect = lower value
[40] = S. cerevisiae deletion strains, locus YJL187C, strain SWE1 (second series), stronger effect = lower value
[41] = S. cerevisiae deletion strains, locus YJR043C, strain POL32, stronger effect = lower value
[42] = S. cerevisiae deletion strains, locus YJR075W, strain HOC1, stronger effect = lower value
[43] = S. cerevisiae deletion strains, locus YKL009W, strain mrt4, stronger effect = lower value
[44] = S. cerevisiae deletion strains, locus YKL068W, stronger effect = lower value
[45] = S. cerevisiae deletion strains, locus YKL085W, strain MDH1 (second series), stronger effect = lower value
[46] = S. cerevisiae deletion strains, locus YKL085W, strain MDH1, stronger effect = lower value
[47] = S. cerevisiae deletion strains, locus YKL190W, strain CNB1, stronger effect = lower value
[48] = S. cerevisiae deletion strains, locus YKR001C, strain vps1, stronger effect = lower value
[49] = S. cerevisiae deletion strains, locus YLR039C, strain RIC1, stronger effect = lower value
[50] = S. cerevisiae deletion strains, locus YLR058C, strain SHM2, stronger effect = lower value
[51] = S. cerevisiae deletion strains, locus YLR102C, strain apc9, stronger effect = lower value
[52] = S. cerevisiae deletion strains, locus YLR262C, strain YPT6, stronger effect = lower value
[53] = S. cerevisiae deletion strains, locus YLR268W, strain sec22, stronger effect = lower value
[54] = S. cerevisiae deletion strains, locus YLR330W, strain CHS5, stronger effect = lower value
[55] = S. cerevisiae deletion strains, locus YLR342W, strain FKS1 (second series), stronger effect = lower value
[56] = S. cerevisiae deletion strains, locus YLR371W, strain rom2, stronger effect = lower value
[57] = S. cerevisiae deletion strains, locus YLR418C, strain cdc73, stronger effect = lower value
[58] = S. cerevisiae deletion strains, locus YML016C, strain PPZ1, stronger effect = lower value
[59] = S. cerevisiae deletion strains, locus YML032C, strain rad52, stronger effect = lower value
[60] = S. cerevisiae deletion strains, locus YML124C, strain tub3, stronger effect = lower value
[61] = S. cerevisiae deletion strains, locus YMR078C, strain ctf18, stronger effect = lower value
[62] = S. cerevisiae deletion strains, locus YMR223W, strain ubp8, stronger effect = lower value
[63] = S. cerevisiae deletion strains, locus YMR263W, strain SAP30, stronger effect = lower value
[64] = S. cerevisiae deletion strains, locus YMR307W, strain GAS1, stronger effect = lower value
[65] = S. cerevisiae deletion strains, locus YNL067W, strain RPL9B, stronger effect = lower value
[66] = S. cerevisiae deletion strains, locus YNL128W, strain TEP1, stronger effect = lower value
[67] = S. cerevisiae deletion strains, locus YNL153C, strain GIM3, stronger effect = lower value
[68] = S. cerevisiae deletion strains, locus YNL233W, strain BNI4, stronger effect = lower value
[69] = S. cerevisiae deletion strains, locus YNL250W, strain rad50, stronger effect = lower value
[70] = S. cerevisiae deletion strains, locus YNL271C, strain bni1, stronger effect = lower value
[71] = S. cerevisiae deletion strains, locus YNL298W, strain CLA4, stronger effect = lower value
[72] = S. cerevisiae deletion strains, locus YNL307C, strain MCK1, stronger effect = lower value
[73] = S. cerevisiae deletion strains, locus YNL322C, strain KRE1, stronger effect = lower value
[74] = S. cerevisiae deletion strains, locus YNR052C, strain pop2, stronger effect = lower value
[75] = S. cerevisiae deletion strains, locus YOL006C, strain TOP1, stronger effect = lower value
[76] = S. cerevisiae deletion strains, locus YOL012C, strain htz1
[77] = S. cerevisiae deletion strains, locus YOL147C, strain pex11, stronger effect = lower value
[78] = S. cerevisiae deletion strains, locus YOR061W, strain CKA2, stronger effect = lower value
[79] = S. cerevisiae deletion strains, locus YOR069W, strain VPS5, stronger effect = lower value
[80] = S. cerevisiae deletion strains, locus YOR136W, strain idh2, stronger effect = lower value
[81] = S. cerevisiae deletion strains, locus YOR144C, strain elg1, stronger effect = lower value
[82] = S. cerevisiae deletion strains, locus YOR184W, strain ser1, stronger effect = lower value
[83] = S. cerevisiae deletion strains, locus YOR316C, strain cot1, stronger effect = lower value
[84] = S. cerevisiae deletion strains, locus YPL055C, strain LGE1, stronger effect = lower value
[85] = S. cerevisiae deletion strains, locus YPL241C, strain CIN2, stronger effect = lower value
[86] = S. cerevisiae deletion strains, locus YPR119W, strain clb2, stronger effect = lower value
[87] = S. cerevisiae deletion strains, locus YPR141C, strain kar3, stronger effect = lower value
[88] = S. cerevisiae deletion strains, locus YPR163C, strain tif3, stronger effect = lower value
[89] = S. cerevisiae deletion strains, locus YPR167C, strain met16, stronger effect = lower value
[90] = S. cerevisiae deletion strains, strain wtn01, stronger effect = lower value
[91] = S. cerevisiae strains, strain wild type, stronger effect = lower value

Measured: normalized growth

CCOP(=S)(OCC)SCSCC
inactive: [1] 1 | [2] 0.979 | [3] 1 | [4] 1 | [5] 0.986 | [6] 0.963 | [7] 1 | [8] 0.998 | [9] 1.01 | [10] 1 | [11] 0.993 | [12] 0.994 | [13] 0.969 | [14] 1.01 | [15] 1 | [16] 1 | [17] 1.01 | [18] 1 | [19] 1 | [20] 1 | [21] 1 | [22] 0.998 | [23] 1 | [24] 0.99 | [25] 1.01 | [26] 0.998 | [27] 0.993 | [28] 1 | [29] 1.01 | [30] 0.997 | [31] 1.01 | [32] 1.01 | [33] 1.01 | [34] 1.06 | [35] 1 | [36] 1.01 | [37] 0.993 | [38] 1 | [39] 1.01 | [40] 1.01 | [41] 1.01 | [42] 1 | [43] 1.01 | [44] 1.01 | [45] 1 | [46] 1 | [47] 1.01 | [48] 0.998 | [49] 1.01 | [50] 1.01 | [51] 1.02 | [52] 0.953 | [53] 0.991 | [54] 0.999 | [55] 1.03 | [56] 1.02 | [57] 0.943 | [58] 1 | [59] 1 | [60] 1.01 | [61] 1 | [62] 1.01 | [63] 0.952 | [64] 1.02 | [65] 0.988 | [66] 1 | [67] 1 | [68] 1 | [69] 1.01 | [70] 1 | [71] 1.02 | [72] 1 | [73] 1.01 | [74] 1.01 | [75] 0.985 | [76] 0.793 | [77] 1 | [78] 0.994 | [79] 1 | [80] 1 | [81] 0.996 | [82] 1.01 | [83] 1 | [84] 0.974 | [85] 0.998 | [86] 0.997 | [87] 1.01 | [88] 1.01 | [89] 1.01 | [90] 1.01 | [91] 1.01

CCOP(=S)(OCC)SCCSCC
inactive: [1] 0.992 | [2] 1 | [3] 0.955 | [4] 0.977 | [5] 0.964 | [6] 0.896 | [7] 0.977 | [8] 0.983 | [9] 0.956 | [10] 0.981 | [11] 0.991 | [12] 0.975 | [13] 0.967 | [14] 0.97 | [15] 0.984 | [16] 0.986 | [17] 0.983 | [18] 0.985 | [19] 0.989 | [20] 0.992 | [21] 0.996 | [22] 0.991 | [23] 0.972 | [24] 0.965 | [25] 0.982 | [26] 0.968 | [27] 0.992 | [28] 0.992 | [29] 0.997 | [30] 0.991 | [31] 0.976 | [32] 0.994 | [33] 0.977 | [34] 0.982 | [35] 0.975 | [36] 0.996 | [37] 0.97 | [38] 0.98 | [39] 0.992 | [40] 0.979 | [41] 0.991 | [42] 0.961 | [43] 0.944 | [44] 0.977 | [45] 0.979 | [46] 0.979 | [47] 0.964 | [48] 0.976 | [49] 0.937 | [50] 0.972 | [51] 0.988 | [52] 0.878 | [53] 0.975 | [54] 0.974 | [55] 1.03 | [56] 0.999 | [57] 0.947 | [58] 0.982 | [59] 0.99 | [60] 0.995 | [61] 0.978 | [62] 0.992 | [63] 0.975 | [64] 1.04 | [65] 0.972 | [66] 0.945 | [67] 0.978 | [68] 0.99 | [69] 0.979 | [70] 0.994 | [71] 0.982 | [72] 0.993 | [73] 0.976 | [74] 0.998 | [75] 0.846 | [76] 0.792 | [77] 0.991 | [78] 0.96 | [79] 0.997 | [80] 0.995 | [81] 0.99 | [82] 0.956 | [83] 0.973 | [84] 0.949 | [85] 0.976 | [86] 0.99 | [87] 0.968 | [88] 0.999 | [89] 0.988 | [90] 0.995 | [91] 0.979
